Inconclusive results are not listed. Calls of active or inactive are those of the source. Unless noted, how the calls were made is not given here.
What was measured:
[1] = rapamycin-like changes in RPL19A-GFP expression – cell-based, S. cerevisiae, multiplex flow cytometry, primary screen (AID 1862; in the data active means percent of DMSO control GFP below about 86%;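 further: lower values mimic rapamycin by blocking the RPL19A rise seen in DMSO cells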); settings: S. cerevisiae RPL19A-GFP strain, flow cytometry fluorescence, 3 h; at 10 µM; stronger effect = lower value
[2] = TOR pathway GLN3 branch reporter MEP2-GFP changes – S. cerevisiae, multiplex flow cytometry, primary screen (AID 1867;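 active means GFP response, as percent of the DMSO control, above the screen-wide mean plus 3 SD, about 139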;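 further: median GFP channel fluorescence of barcode-gated MEP2-GFP cells measured by flow cytometry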); settings: S. cerevisiae MEP2-GFP strain, 3 h, at 10 µM, stronger effect = higher value
[3] = TOR pathway RTG branch CIT2 reporter changes – S. cerevisiae, GFP fusion, multiplex flow cytometry, primary screen (AID 1870;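 active means percent response above a set limit, the screen-wide mean plus 3 SD, cut at about 130% in these data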;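 further: barcoded CIT2-GFP strain pooled with four other GFP strains with rapamycin as positive control; median GFP fluorescence per well over plate mean of DMSO wells so 100% = DMSO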); settings: S. cerevisiae CIT2-GFP expression, 3 h, at 10 µM, stronger effect = higher value
[4] = TOR pathway LAP4-GFP level changes – S. cerevisiae, multiplex flow cytometry, primary screen (AID 1873;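 active means GFP signal, as percent of the solvent control, above the screen mean plus 3 SD, about 149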); settings: S. cerevisiae LAP4-GFP expression, 3 h, at 10 µM, stronger effect = higher value
[5] = yeast AGP1-GFP level changes, GLN3 branch – cell-based, multiplex flow cytometry, S. cerevisiae, primary screen (AID 1887;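 active means GFP signal above the screen-wide mean plus 3 SD, that is over about 124.5% of the solvent control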;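 further: AGP1-GFP fusion strain of S. cerevisiae within a five-strain barcoded multiplex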); settings: 3 h, at 10 µM, stronger effect = higher value
[6] = reduced mouse 2C T cell binding to pMHC/ICAM-1 vesicles – MLPCN validation set, flow cytometry, LFA-1/ICAM-1 modulator project, pilot screen (AID 2523;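 active means response below a set limit, under 55% cells CD8-positive and vesicle-bound, and CD8 cells' 90th-percentile brightness under 279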;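 on vesicle binding response: mean PE anti-B7-1 fluorescence of CD8+ cells relative to row control; 100% = QL9-loaded vesicles with DMSO vehicle in the same plate row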); settings: 2C mouse CD8+ T cells, at 7 µM, stronger effect = lower value; double positive events: measured here: CD8+/vesicle+ event percentage
[7] = target: Integrin beta-1 (Homo sapiens) + Integrin alpha-4 (Homo sapiens) (UniProt P13612+P05556); experiment: alpha4beta1 integrin LIBS antibody binding reduction – U937 cells, HUTS-21 mAb, flow cytometry, validation set, VLA-4 allosteric modulator project, pilot screen (AID 2674;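 active means inhibition above 50%, about 3 SD of the validation set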;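 further: antibody binding induced by the VLA-4 ligand LDV present at three times its Kd; 0% = LDV ligand with antibody and no compound and 100% = antibody without LDV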); settings: HUTS-21 LIBS mAb binding, at 6.7 µM, stronger effect = higher value
[8] = calorie-restriction mimetic ROS inhibitors, yeast – validation compound set, pilot screen (AID 2706;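 active means superoxide response below 65% of plate, a cut near 3 SD across the whole screen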;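 further: yeast exposed to compound for one week at 30 degrees C before staining; 100% = mean of all compound wells on the same plate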); settings: S. cerevisiae aging, superoxide DHE fluorescence; at 10 µM; stronger effect = lower value
[9] = target: Beta-adrenergic receptor kinase 1 (Homo sapiens) (UniProt P25098); experiment: GRK2 binders displacing RNA aptamer, biochemical, validation, human GRK2, bead flow cytometry (AID 488806;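 active means aptamer binding inhibition above 30%, about 3 SD of noise from non-fluorescent compounds; inactive means inhibition at or below 30%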); settings: bead-bound GRK2, FAM-aptamer displacement, at 10 µM, stronger effect = higher value
[10] = target: Beta-2 adrenergic receptor (Homo sapiens) (UniProt P07550); experiment: agonist-induced loss of surface beta2AR – cell-based, FAP fluorogen, flow cytometry, validation set, pilot screen (AID 504459;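 active means percent response above 42, roughly 3 SD of non-fluorescent test compounds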;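 further: agonist-driven loss of surface beta2AR via internalization measured by FAP dye flow cytometry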); settings: Am2.2-beta2AR cells, at 10 µM, stronger effect = higher value
[11] = target: AP-2 complex subunit beta (Homo sapiens) (UniProt P63010); experiment: beta-arrestin/AP2 interaction blockers – biochemical, validation set, GST-AP2 beads, flow cytometry, pilot screen (AID 504541;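 active means inhibition above 54%, about 3 SD of non-fluorescent compounds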;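 further: AP2 carries R879A mutation and is captured from E. coli lysate; bead-bound FITC arrestin peptide fluorescence measuring arrestin peptide binding to AP2; 0% = DMSO wells and 100% = excess unlabeled arrestin peptide control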); settings: FITC arrestin peptide, at 10 µM, stronger effect = higher value
[12] = cytosolic pH regulators acting via V-ATPase – S. cerevisiae, pHLuorin, HTS validation (AID 504600; in the data active means response above about 15%;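 further: plate controls were DMSO for no effect and reference compound for full effect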); settings: V-ATPase proton transport, at 10 µM, stronger effect = higher value
[13] = test system: anti-desmoglein-3 scFv antibody binding to human DSG3; experiment: blockers of pathogenic pemphigus antibody–desmoglein-3 binding – biochemical, validation compound set, bead-based, flow cytometry, pilot screen (AID 588368;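 active means binding below the plate cutoff, the plate median minus 3 SD, with a reading above zero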;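 further: signal is the median channel fluorescence of bead-bound GFP antibody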); settings: Protein G beads, DSG3-Fc, scFv-GFP binding, at 10 µM, stronger effect = lower value
[14] = test system: Botulinum neurotoxin type F light chain protease (Clostridium botulinum); experiment: Clostridium botulinum type F light chain protease inhibitors, microsphere substrate cleavage, validation (AID 588459); settings: multiplex microsphere protease substrate cleavage assay, flow cytometry; at 10 µM; stronger effect = higher value
[15] = target: Botulinum neurotoxin type A (Clostridium botulinum) (UniProt P0DPI0); experiment: BoNT/A light chain protease inhibitors, biochemical, multiplex microsphere flow cytometry, validation set (AID 588460); settings: at 10 µM, stronger effect = higher value
[16] = target: Lethal factor (Bacillus anthracis) (UniProt P15917); experiment: Bacillus anthracis lethal factor inhibition, microsphere flow cytometry protease assay, validation at 10 µM (AID 588461); settings: multiplex microsphere protease cleavage assay, stronger effect = higher value
[17] = Nile Red efflux blockade in pump-expressing yeast – validation compound set, multiplex, phenotypic, pilot screen (AID 588506;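 active means efflux inhibition above 0.42, the validation set average plus 4 SD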;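 further: Nile Red retained in cells so higher fluorescence means more efflux inhibition; 0 = negative control wells and 1 = enniatin B 25 µM full block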); settings: S. cerevisiae pump-expressing triplex, Nile Red efflux flow cytometry; at 10 µM; stronger effect = higher value
[18] = target: ATP-binding cassette sub-family B member 6 (Homo sapiens) (UniProt Q9NP58); experiment: blockers of ABCB6-driven porphyrin uptake – K562-ABCB6 cells, flow cytometry, validation set, pilot screen (AID 588550;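 active means inhibition above the screen-wide mean plus 3 SD, about 51%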;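 further: 0% = DMSO wells and 100% = benzethonium chloride 70 µM positive control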); settings: K562-ABCB6 porphyrin accumulation, 1 h, at 10 µM, stronger effect = higher value
[19] = AML differentiation inducers, ER-HoxA9 marrow cells – cell-based, GFP/MAC1 double positive, flow cytometry, validation set, primary screen (AID 588685;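 active means differentiation response of at least 50%, scaled between solvent and reference control, from cells with both markers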;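 further: compound exposure lasts four days before antibody staining and flow analysis; 0% = DMSO wells and 100% = 5 µM fulvestrant positive control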); settings: stronger effect = higher value

Sequence of Botulinum neurotoxin type A (Clostridium botulinum) (P0DPI0 whole entry, looked up): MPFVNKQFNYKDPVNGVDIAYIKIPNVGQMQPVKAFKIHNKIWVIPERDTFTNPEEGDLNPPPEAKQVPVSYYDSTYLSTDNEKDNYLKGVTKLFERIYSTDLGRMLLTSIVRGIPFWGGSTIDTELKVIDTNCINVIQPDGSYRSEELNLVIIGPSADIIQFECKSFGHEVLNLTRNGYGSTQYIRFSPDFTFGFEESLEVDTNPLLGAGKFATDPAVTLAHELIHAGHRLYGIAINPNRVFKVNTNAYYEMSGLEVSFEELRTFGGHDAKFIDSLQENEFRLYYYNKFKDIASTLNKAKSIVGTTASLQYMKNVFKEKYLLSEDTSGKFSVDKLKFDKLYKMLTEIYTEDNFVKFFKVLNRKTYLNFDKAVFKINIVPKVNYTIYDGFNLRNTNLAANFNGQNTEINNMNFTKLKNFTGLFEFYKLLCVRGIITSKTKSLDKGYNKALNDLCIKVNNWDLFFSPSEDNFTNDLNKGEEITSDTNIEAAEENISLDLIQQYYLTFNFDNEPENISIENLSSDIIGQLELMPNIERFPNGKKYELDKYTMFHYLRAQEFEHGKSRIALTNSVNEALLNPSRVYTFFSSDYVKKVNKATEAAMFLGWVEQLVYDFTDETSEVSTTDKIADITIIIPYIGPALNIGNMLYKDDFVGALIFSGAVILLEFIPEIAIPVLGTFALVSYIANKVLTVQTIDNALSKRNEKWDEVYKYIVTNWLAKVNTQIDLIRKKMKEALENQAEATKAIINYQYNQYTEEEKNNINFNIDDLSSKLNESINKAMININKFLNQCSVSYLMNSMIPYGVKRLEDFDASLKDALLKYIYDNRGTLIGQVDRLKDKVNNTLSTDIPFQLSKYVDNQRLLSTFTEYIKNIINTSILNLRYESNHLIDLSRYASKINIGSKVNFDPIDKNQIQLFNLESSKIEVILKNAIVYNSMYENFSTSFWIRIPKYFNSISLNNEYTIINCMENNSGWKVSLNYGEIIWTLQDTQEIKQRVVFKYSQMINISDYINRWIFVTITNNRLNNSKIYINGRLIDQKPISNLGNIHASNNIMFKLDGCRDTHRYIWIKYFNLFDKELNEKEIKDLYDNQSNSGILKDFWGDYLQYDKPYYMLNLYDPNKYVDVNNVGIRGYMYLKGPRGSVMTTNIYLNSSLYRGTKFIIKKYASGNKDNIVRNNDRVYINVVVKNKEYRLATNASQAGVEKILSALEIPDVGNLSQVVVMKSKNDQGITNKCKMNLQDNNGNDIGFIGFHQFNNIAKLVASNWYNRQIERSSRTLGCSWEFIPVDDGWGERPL
Sequence of ATP-binding cassette sub-family B member 6 (Homo sapiens) (Q9NP58 whole entry, looked up): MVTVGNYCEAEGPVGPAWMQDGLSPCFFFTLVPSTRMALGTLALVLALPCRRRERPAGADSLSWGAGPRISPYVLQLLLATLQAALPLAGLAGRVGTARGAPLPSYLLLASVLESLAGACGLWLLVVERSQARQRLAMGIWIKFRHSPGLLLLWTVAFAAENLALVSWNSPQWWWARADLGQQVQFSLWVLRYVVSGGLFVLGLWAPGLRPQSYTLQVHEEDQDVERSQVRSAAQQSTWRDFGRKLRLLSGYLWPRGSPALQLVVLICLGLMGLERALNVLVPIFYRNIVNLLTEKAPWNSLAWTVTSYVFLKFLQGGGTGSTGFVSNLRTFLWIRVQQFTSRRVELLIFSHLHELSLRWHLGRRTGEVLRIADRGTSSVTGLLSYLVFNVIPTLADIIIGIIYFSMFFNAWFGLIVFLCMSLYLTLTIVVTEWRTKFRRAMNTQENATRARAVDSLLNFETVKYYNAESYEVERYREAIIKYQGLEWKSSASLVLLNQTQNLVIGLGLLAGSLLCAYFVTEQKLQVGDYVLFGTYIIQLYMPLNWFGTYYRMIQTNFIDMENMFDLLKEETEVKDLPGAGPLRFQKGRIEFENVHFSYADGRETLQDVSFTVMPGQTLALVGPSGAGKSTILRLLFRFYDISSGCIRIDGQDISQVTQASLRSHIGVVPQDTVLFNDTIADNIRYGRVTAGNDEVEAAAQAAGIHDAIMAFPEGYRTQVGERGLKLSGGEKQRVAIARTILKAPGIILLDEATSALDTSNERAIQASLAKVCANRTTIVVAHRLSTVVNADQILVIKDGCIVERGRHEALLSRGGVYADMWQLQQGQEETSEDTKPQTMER
Sequence of Integrin beta-1 (Homo sapiens) + Integrin alpha-4 (Homo sapiens) (P05556 whole entry, looked up): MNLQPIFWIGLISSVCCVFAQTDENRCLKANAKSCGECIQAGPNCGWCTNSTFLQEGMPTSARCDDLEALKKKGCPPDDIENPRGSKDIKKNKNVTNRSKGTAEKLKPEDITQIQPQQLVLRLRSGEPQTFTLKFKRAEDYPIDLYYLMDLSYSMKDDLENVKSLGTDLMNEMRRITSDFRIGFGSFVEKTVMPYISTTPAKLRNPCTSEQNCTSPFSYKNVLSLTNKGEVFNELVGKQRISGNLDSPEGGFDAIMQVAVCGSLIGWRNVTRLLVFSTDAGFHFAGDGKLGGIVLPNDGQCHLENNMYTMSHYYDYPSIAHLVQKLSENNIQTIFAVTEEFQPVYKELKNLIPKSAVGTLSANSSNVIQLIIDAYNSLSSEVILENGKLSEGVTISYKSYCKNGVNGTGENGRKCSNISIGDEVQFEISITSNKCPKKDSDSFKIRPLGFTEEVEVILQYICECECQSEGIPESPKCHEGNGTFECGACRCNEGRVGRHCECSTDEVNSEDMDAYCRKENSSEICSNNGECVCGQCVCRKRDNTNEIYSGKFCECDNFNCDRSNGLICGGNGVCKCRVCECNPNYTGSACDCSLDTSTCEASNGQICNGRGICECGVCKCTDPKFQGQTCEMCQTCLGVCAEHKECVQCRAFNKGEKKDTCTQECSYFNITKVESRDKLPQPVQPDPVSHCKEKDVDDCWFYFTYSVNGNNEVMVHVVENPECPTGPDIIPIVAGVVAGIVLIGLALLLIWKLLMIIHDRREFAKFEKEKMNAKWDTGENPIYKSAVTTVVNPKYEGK
Sequence of Integrin beta-1 (Homo sapiens) + Integrin alpha-4 (Homo sapiens) (P13612 whole entry, looked up): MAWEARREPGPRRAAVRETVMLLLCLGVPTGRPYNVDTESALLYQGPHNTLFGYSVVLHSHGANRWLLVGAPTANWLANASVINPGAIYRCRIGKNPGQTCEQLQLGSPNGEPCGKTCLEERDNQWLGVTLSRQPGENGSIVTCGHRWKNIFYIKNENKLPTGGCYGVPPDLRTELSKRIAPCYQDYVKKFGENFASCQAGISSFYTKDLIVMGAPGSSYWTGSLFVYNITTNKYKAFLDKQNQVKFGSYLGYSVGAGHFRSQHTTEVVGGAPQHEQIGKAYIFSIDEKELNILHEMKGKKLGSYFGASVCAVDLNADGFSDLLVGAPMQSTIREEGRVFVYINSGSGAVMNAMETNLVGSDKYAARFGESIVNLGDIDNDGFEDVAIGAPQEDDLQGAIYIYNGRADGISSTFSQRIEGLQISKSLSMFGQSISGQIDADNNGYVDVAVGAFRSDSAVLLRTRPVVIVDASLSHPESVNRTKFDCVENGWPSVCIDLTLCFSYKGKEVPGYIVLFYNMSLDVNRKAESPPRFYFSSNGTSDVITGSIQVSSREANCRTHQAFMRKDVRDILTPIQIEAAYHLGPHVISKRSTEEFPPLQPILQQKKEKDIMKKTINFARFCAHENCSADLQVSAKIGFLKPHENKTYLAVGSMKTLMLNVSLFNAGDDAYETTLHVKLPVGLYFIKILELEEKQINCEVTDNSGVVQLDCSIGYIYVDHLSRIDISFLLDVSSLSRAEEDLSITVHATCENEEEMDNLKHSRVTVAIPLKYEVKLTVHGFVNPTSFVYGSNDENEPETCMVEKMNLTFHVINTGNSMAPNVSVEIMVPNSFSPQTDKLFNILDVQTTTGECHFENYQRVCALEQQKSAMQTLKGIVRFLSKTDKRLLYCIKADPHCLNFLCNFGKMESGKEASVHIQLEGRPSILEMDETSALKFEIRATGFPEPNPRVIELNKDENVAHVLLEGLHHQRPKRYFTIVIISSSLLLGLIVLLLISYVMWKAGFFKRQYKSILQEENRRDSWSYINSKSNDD
Sequence of Beta-2 adrenergic receptor (Homo sapiens) (P07550 whole entry, looked up): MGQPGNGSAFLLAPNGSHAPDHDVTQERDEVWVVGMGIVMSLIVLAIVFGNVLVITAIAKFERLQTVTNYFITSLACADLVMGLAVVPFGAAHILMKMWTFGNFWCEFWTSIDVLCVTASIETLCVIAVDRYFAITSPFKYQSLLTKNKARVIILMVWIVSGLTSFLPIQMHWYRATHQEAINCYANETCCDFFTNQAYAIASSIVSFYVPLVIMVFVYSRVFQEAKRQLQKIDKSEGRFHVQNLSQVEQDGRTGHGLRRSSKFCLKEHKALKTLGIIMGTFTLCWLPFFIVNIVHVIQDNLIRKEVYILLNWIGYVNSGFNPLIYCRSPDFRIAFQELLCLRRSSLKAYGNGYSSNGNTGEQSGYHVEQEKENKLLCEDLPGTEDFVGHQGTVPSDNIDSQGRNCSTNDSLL
Sequence of Beta-adrenergic receptor kinase 1 (Homo sapiens) (P25098 whole entry, looked up): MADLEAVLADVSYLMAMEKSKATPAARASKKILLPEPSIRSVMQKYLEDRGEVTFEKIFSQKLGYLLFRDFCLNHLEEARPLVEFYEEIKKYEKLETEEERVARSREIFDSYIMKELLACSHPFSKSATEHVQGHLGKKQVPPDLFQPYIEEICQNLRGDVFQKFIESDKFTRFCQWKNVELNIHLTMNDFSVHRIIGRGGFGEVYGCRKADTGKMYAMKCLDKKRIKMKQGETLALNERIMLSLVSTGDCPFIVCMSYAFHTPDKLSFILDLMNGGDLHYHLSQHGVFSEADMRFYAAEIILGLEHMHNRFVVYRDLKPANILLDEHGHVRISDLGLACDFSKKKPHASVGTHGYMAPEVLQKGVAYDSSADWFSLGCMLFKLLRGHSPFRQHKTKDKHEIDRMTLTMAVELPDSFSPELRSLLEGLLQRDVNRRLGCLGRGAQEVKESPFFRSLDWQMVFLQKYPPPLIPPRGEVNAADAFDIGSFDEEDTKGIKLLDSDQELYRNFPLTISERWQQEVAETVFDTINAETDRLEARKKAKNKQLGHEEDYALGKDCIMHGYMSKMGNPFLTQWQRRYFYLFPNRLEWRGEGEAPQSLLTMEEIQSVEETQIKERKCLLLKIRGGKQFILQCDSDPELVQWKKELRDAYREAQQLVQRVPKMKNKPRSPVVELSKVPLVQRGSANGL

COc1ccccc1CN1CCCCC1c1cccnc1 (stereo not given)
inactive: percent of DMSO control GFP [1] 104% | GFP response vs DMSO [2] 99.3% | percent response of DMSO control [3] 106% | GFP response vs DMSO [4] 97.3% | GFP response, % of DMSO [5] 107% | vesicle binding response [6] 217% | inhibition [7] 4.73% | superoxide response (% of plate) [8] 98.9% | aptamer binding inhibition [9] 6% | response [10] -6.83% | inhibition [11] 1.86% | response [12] -0.89% | binding (% of control) [13] 97.1% | inhibition [14] 1.4% | inhibition [15] -0.8% | inhibition [16] 4% | efflux inhibition (fraction of control) [17] -0.17 | inhibition [18] 6% | differentiation response [19] 7.09%
65.8%: double positive events [6]

CCOc1ccc(N2C(=O)NC(=O)/C(=C\c3cc(OC)c(OC)cc3[N+](=O)[O-])C2=O)cc1
60.3%: double positive events [6]
inactive: percent of DMSO control GFP [1] 102% | GFP response vs DMSO [2] 97.7% | percent response of DMSO control [3] 109% | GFP response vs DMSO [4] 89.3% | GFP response, % of DMSO [5] 103% | vesicle binding response [6] 144% | inhibition [7] -7.79% | superoxide response (% of plate) [8] 107% | aptamer binding inhibition [9] 0% | response [10] 7.81% | inhibition [11] 7.81% | response [12] -4.04% | binding (% of control) [13] 97.9% | inhibition [14] -3.1% | inhibition [15] -0.2% | inhibition [16] 4.2% | efflux inhibition (fraction of control) [17] -0.15 | inhibition [18] -11% | differentiation response [19] 17.4%

CN1C[C@H](CNC(=O)OCc2ccccc2)C[C@@H]2c3cccc4c3c(cn4C)C[C@H]21
inactive: percent of DMSO control GFP [1] 103% | GFP response vs DMSO [2] 101% | percent response of DMSO control [3] 99% | GFP response vs DMSO [4] 104% | GFP response, % of DMSO [5] 108% | vesicle binding response [6] 365% | inhibition [7] -34.3% | superoxide response (% of plate) [8] 125% | aptamer binding inhibition [9] -1% | response [10] 13.7% | inhibition [11] -6.87% | response [12] -0.08% | binding (% of control) [13] 110% | inhibition [14] -0.5% | inhibition [15] 1.5% | inhibition [16] -7.6% | efflux inhibition (fraction of control) [17] 0.04 | inhibition [18] -29% | differentiation response [19] -6.96%
63.3%: double positive events [6]

CC(C)C[C@H]1C(=O)N2CCCC2[C@]2(O)O[C@](NC(=O)[C@@H]3C=C4c5cccc6[nH]cc(c56)CC4N(C)C3)(C(C)C)C(=O)N12 (stereo not given in full)
61.2%: double positive events [6]
inactive: percent of DMSO control GFP [1] 93.5% | GFP response vs DMSO [2] 116% | percent response of DMSO control [3] 96.6% | GFP response vs DMSO [4] 79.2% | GFP response, % of DMSO [5] 96.6% | vesicle binding response [6] 108% | inhibition [7] -162% | superoxide response (% of plate) [8] 94.2% | aptamer binding inhibition [9] 5% | response [10] -35.9% | inhibition [11] 4.91% | response [12] 3.06% | binding (% of control) [13] 109% | inhibition [14] -7% | inhibition [15] -1.6% | inhibition [16] -34.6% | efflux inhibition (fraction of control) [17] 0.41 | inhibition [18] 10% | differentiation response [19] -6.55%

OC1CCCCC1N1CCC(c2ccccc2)CC1 (stereo not given)
inactive: percent of DMSO control GFP [1] 92.8% | GFP response vs DMSO [2] 133% | percent response of DMSO control [3] 91.3% | GFP response vs DMSO [4] 70.4% | GFP response, % of DMSO [5] 89.4% | vesicle binding response [6] 171% | inhibition [7] 5.49% | superoxide response (% of plate) [8] 110% | aptamer binding inhibition [9] 3% | response [10] -8.3% | inhibition [11] -5.17% | response [12] 2.23% | binding (% of control) [13] 127% | inhibition [14] 8.9% | inhibition [15] -1% | inhibition [16] 6.3% | inhibition [18] 15% | differentiation response [19] -1.64%
active: efflux inhibition (fraction of control) [17] 0.52
62.4%: double positive events [6]

CC12CCC3C(CC=C4CC(O)CCC43C)C1C/C(=C\c1cccc(F)c1)C2=O (stereo not given)
63.9%: double positive events [6]
inactive: percent of DMSO control GFP [1] 98.2% | GFP response vs DMSO [2] 103% | percent response of DMSO control [3] 95.1% | GFP response vs DMSO [4] 113% | GFP response, % of DMSO [5] 102% | vesicle binding response [6] 171% | inhibition [7] -7.08% | superoxide response (% of plate) [8] 100% | aptamer binding inhibition [9] 3% | response [10] -8.92% | inhibition [11] 9.38% | response [12] -4.42% | binding (% of control) [13] 98.7% | inhibition [14] -0.7% | inhibition [15] -0.1% | inhibition [16] -1.4% | efflux inhibition (fraction of control) [17] -0.13 | inhibition [18] -1% | differentiation response [19] 2.89%

Clc1ccc(C2NCCc3[nH]cnc32)cc1 (stereo not given)
60.8%: double positive events [6]
inactive: percent of DMSO control GFP [1] 104% | GFP response vs DMSO [2] 98.3% | percent response of DMSO control [3] 101% | GFP response vs DMSO [4] 92% | GFP response, % of DMSO [5] 104% | vesicle binding response [6] 244% | inhibition [7] -1.49% | superoxide response (% of plate) [8] 94.4% | aptamer binding inhibition [9] -1% | response [10] -11.3% | inhibition [11] -2.42% | response [12] 0.96% | binding (% of control) [13] 100% | inhibition [14] 1.1% | inhibition [15] 0.7% | inhibition [16] -5.5% | efflux inhibition (fraction of control) [17] -0.1 | inhibition [18] 1% | differentiation response [19] -5.62%

CC[C@]12C=CCN3CCC4(c5cc(Br)c(OC)cc5N(C)C4[C@@](O)(C(=O)OC)[C@@H]1OC(C)=O)C32 (stereo not given in full)
48.2%: double positive events [6]
inactive: percent of DMSO control GFP [1] 88.9% | GFP response vs DMSO [2] 130% | percent response of DMSO control [3] 96.6% | GFP response vs DMSO [4] 84.2% | GFP response, % of DMSO [5] 90.5% | inhibition [7] 29.7% | superoxide response (% of plate) [8] 95.7% | aptamer binding inhibition [9] 5% | response [10] -10.3% | inhibition [11] -7.24% | response [12] 5.2% | binding (% of control) [13] 109% | inhibition [14] 2.5% | inhibition [15] 1.6% | inhibition [16] -5.6% | efflux inhibition (fraction of control) [17] 0.23 | inhibition [18] 10% | differentiation response [19] 0%
active: vesicle binding response [6] 18.6%

Reference: PubChem BioAssay
